The entries come from a sample that favours hits as a whole.
Tgondii IFNg: T. gondii growth inhibition with IFN-gamma, primary screen, cell-based; Toxoplasma gondii growth in IFN-gamma-treated host cells; active compounds read low; AID 1259416, 2018; activity change, negative = inhibition, % (concentration not given with the values); 3.8% of 69,000 active; in the data active means activity change below about -70%, passing the limit was not always enough;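 further: host cells are HeLa cells infected with Toxoplasma gondii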
Each line names hits and unclear results; the compound was inactive in the other large screens.

COc1cccc(NC(=O)c2c(O)c3cccnc3n(-c3ccccc3)c2=O)c1	none
CN(CC(=O)N1CCC(C(N)=O)CC1)S(=O)(=O)c1ccc(F)cc1	none
CCOCC1CN(C(=O)COc2ccc(C)cc2)Cc2ncn(C)c21 (configuration not stated)	none
O=C(CSc1nc2ccccc2o1)Nc1nnc(SCc2ccccc2)s1	none
CCN1C(=O)CO[C@H]2CN(c3cc(C(F)(F)F)ncn3)C[C@@H]21	none
O=C(c1cccc(CC2CCNCC2)c1)N1CCCC1c1ccccn1 (configuration not stated)	none
Cc1cc(NC(=O)Nc2ccc(-c3nc(-c4ccccc4)co3)cc2)ccc1Br	none
Cc1cc(CN(C)C(=O)c2cccc(NCc3ccc(C)s3)c2)on1	none
Cc1cc(C(C)(C)CC(C)(C)C)ccc1OCCOCC[N+](C)(C)Cc1ccccc1	Tgondii IFNg -84.7
CC(=O)N1C[C@@H]2CN(c3ncccn3)CC[C@H]2C1	none
CCNc1ccnc(-c2cccc3[nH]ccc23)n1	none
O=S1(=O)CCC(NS(=O)(=O)c2ccc(F)cc2)C1 (configuration not stated)	none
Fc1ccc(NC(=S)Nc2ccccc2Cl)cc1	none
Cn1c(=O)c2c(nc(NCCc3ccccc3)n2CC(=O)Nc2ccccc2)n(C)c1=O	none
Nc1nnc(CSCc2ccc(Cl)cc2Cl)s1	none
CC(C)c1cc(C2CCCN2C(=O)Cn2nc(C(F)(F)F)c3c2CCCC3)no1 (configuration not stated)	none
COc1ccc(C(O)c2nccc3cc(OC)c(OC)cc23)cc1OC (configuration not stated)	none
Cc1cccc2[nH]c(C3CCN(C(=O)c4cnn5c4CCCC5)CC3)nc12	none
Cc1cccc(C)c1NC(=O)Cn1c(=O)cc(C(=O)N2CCOCC2)c2ccccc21	none
C1=C(c2ccccc2)CC(c2ccccc2)=NN=C1c1ccccc1	Tgondii IFNg -87.1
Nc1nc(Cl)nc2c1ncn2C1OC(CO)C(O)C1F (configuration not stated)	Tgondii IFNg -78
COc1ccc(OCc2nn3c(-c4cccs4)nnc3s2)cc1	none
Cc1ccn2cc(C(=O)NCc3ccccc3)nc2c1	none
O=C(O)CSc1nc(Nc2ccccc2)nc(N2CCOCC2)n1	none
CCOc1cccc(C2c3[nH]c4ccccc4c3CCN2C(=O)C2CC2)c1 (configuration not stated)	none
O=C1c2cccc3cccc(c23)C(=O)N1c1ccc2ncccc2c1	none
O=C(O)c1ccc(-c2cccc(-n3cccn3)c2)o1	none
O=C(/C=C/c1ccc(O)c(O)c1)O[C@@H]1C[C@](OC(=O)/C=C/c2ccc(O)c(O)c2)(C(=O)O)C[C@@H](O)[C@H]1O	none
O=C(CN1C(=O)CCc2cc(S(=O)(=O)N3CCCC3)ccc21)Nc1cccc(Br)c1	Tgondii IFNg -108
Cc1onc(-c2ccccc2Cl)c1C(=O)Nc1sc2c(c1C#N)CCC2	none
Cc1nn(C(=O)c2ccccc2)c2c1C(=O)CC(C)(C)C2	none
CCOc1ccc(-n2cnnc2)cc1-n1cccc1	Tgondii IFNg -74.4
Cc1ccc(C)n1C(Cc1c[nH]c2ccccc12)C(=O)O (configuration not stated)	none
O=C(CC1COCCN1)NCc1cn2ccsc2n1 (configuration not stated)	none
Cc1cccc(Nc2nc(C(=O)NC3CCCC3)nc3ccccc23)c1	none
CCC(C)NC(=O)c1nc(Nc2cccc(C)c2)c2ccccc2n1 (configuration not stated)	none
CC(CNC(=O)c1cc(C2CCOCC2)c2cnccc2n1)c1ccccc1 (configuration not stated)	none
O=C(Cn1ncc2c(N3CCN(c4ccccn4)CC3)ncnc21)Nc1cccc(Cl)c1	none
O=C(Nc1nc(-c2ccccn2)cs1)c1ccccc1CN1CCCCC1	none
Cc1ncc(C)c(N2C[C@@H]3CN(C(=O)C4CC4)C[C@]3(C(=O)O)C2)n1	none
CCc1nn2cc(C(C)(C)C)nc2s1	none
CCOc1ccccc1NC(=O)c1nnn(Cc2nc(-c3cccc(OC)c3OC)oc2C)c1C	Tgondii IFNg -79
O=C(CN1C(=O)CCc2cc(S(=O)(=O)N3CCCC3)ccc21)Nc1ccc2c(c1)OCCO2	none
CCCS(=O)(=O)N1CCC2(CC1)NC(=O)CC2c1ccncc1 (configuration not stated)	none
CCOC(=O)c1nc(Nc2ccc(OC)c(Cl)c2)c2ccccc2n1	Tgondii IFNg -77
O=C(c1ccccn1)N1CC[C@@H]2[C@@H](CO)Nc3ccc(Br)cc3[C@@H]21	none
CNC(=O)C(C)N(C)Cc1nnc(CC2CCNCC2)n1-c1ccccc1 (configuration not stated)	none
Cc1ccc(Nc2ccc(C(=O)N3CCCCC3)cn2)cc1	none
CC1(C)CNC(=O)c2nc(-c3ncc[nH]3)[nH]c2C1	none
Cc1ccc(S(=O)(=O)NCCc2csc(-c3ccc(F)cc3)n2)cc1	none
COc1cc(Br)c(-c2cc3ccccc3oc2=O)cc1OC	Tgondii IFNg -86
CCc1cccc(NC(=O)CN2C(=O)CCc3cc(S(=O)(=O)N4CCCCC4C)ccc32)c1 (configuration not stated)	Tgondii IFNg -76.8
O=C(NCC(c1ccccc1)c1c[nH]c2ccccc12)c1ccc(C(F)(F)F)cc1 (configuration not stated)	Tgondii IFNg -88.1
O=C(CC1CCS(=O)(=O)C1)Nc1cnc2n1CCCC2 (configuration not stated)	none
Cc1oc(C2CCN(C(=O)Nc3cccc(Cl)c3C)CC2)nc1C(=O)N(C)C	none
O=C(CN1CCCC1)N1CCc2ccccc21	none
CSc1nnc(CC2CCN(c3cc(NC(C)C)ncn3)CC2)n1C	none
COc1ccc(F)c(-c2nc(OC)cc(OC)n2)c1	none
O=C(CN1CCC(n2nnc3cc(C(F)(F)F)ccc32)CC1)N1CCc2ccccc21	Tgondii IFNg -81
COc1ccc(C(=O)N2CCN(S(=O)(=O)c3cc4c5c(c3)CCC(=O)N5CCC4)CC2)cc1OC	none
Cc1nc(C2CN(Cc3ccccc3)CCO2)no1 (configuration not stated)	none
Cc1nc(C)c(CC(=O)Nc2ncc(Cc3ccc(F)cc3)s2)s1	Tgondii IFNg -80
O=C(c1cc(-c2ccccc2F)no1)N1CCc2nc(C3CCCN3)ncc2C1 (configuration not stated)	none
O=C(Cn1ncc2c(N3CCCCCC3)ncnc21)Nc1ccc(OC(F)(F)F)cc1	Tgondii IFNg -98
CC(C)N(C(=O)c1ccccc1-c1ccccc1C(=O)N(C(C)C)C(C)C)C(C)C	Tgondii IFNg -87
Cc1ccc(Sc2ncnc3ccsc23)cc1	none
COc1ccc(C(=O)N2C[C@@H]3[C@H](c4ccccc42)[C@H](CO)N3Cc2ccccc2Cl)cc1	none

Compound activity deposited in PubChem by Broad Institute.
